# Experimental data: PubChem BioAssay (EPA / NIEHS)
# Values joined by “and” are separate entries in the source; they are usually repeats but may differ in a detail not shown here. Identical values can stand only once. Records with an inconclusive call do not appear. Some structures have more than one record in an assay (separate samples or runs), and their calls can disagree. Active and inactive are the calls of the source. How the source made its calls, unless noted: active means hit-call score of the fitted dose curve at least 0.9, where 1 is the maximum; inconclusive means response in the unintended direction; inactive means score below 0.9.
# Assay: CCTE_Mundy_HCI_Cortical_NOG_NeuronCount: CCTE's Neurite Outgrowth Assay in rat cortical cells for Neuron Count, Mundy Lab (AID 2284236);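 further: neurons counted by imaging betaIII-tubulin and Hoechst stained cortical cells; cells exposed to compound for about 48 hours before fixation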
# Summary of the method: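 Read-out: neuron number by high-content imaging of betaIII-tubulin (Alexa Fluor-488) and Hoechst-labelled rat primary cortical cells.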
Structure (SMILES),AC50,outcome
CO/C=C(/C(=O)OC)c1ccccc1Oc1cc(Oc2ccccc2C#N)ncn1,4.67 µM (active),–
CC(C)(C)c1ccc(CSc2cnn(C(C)(C)C)c(=O)c2Cl)cc1,0.0982 µM (active),–
CCCCOC(=O)c1ccccc1C(=O)OCCCC,–,inactive
C=CC1(C)OC(=O)N(c2cc(Cl)cc(Cl)c2)C1=O (centres undefined),–,inactive
COC(=O)N(OC)c1ccccc1COc1ccn(-c2ccc(Cl)cc2)n1,0.143 µM (active),–
COP(=S)(OC)Oc1nc(Cl)c(Cl)cc1Cl,15 µM (active),–
CN(C)C(=S)SSC(=S)N(C)C,0.0469 µM (active),–
CCOC(=O)CC(SP(=S)(OC)OC)C(=O)OCC (centres undefined),23.9 µM (active),–
COP(N)(=O)SC (centres undefined),–,inactive
Cc1ccc(-c2c(Cl)nc(C#N)n2S(=O)(=O)N(C)C)cc1,50 µM (active),–
N#Cc1nn(-c2c(Cl)cc(C(F)(F)F)cc2Cl)c(N)c1S(=O)C(F)(F)F (centres undefined),–,inactive

# Assay: CCTE_Mundy_HCI_Cortical_NOG_BPCount: CCTE's Neurite Outgrowth Assay in rat cortical cells for Branch Point Count, Mundy Lab (AID 2284237; active means hit-call score of the fitted dose curve at least 0.9, where 1 is the maximum; inactive means score below 0.9;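 on AC50: branch points counted about two days after chemical exposure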)
# Summary of the method: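 Measured 50.33 h after dosing, this morphology endpoint uses rat primary cortical cultures labelled for betaIII-tubulin. Branch points are quantified by high-content imaging, with DMSO as negative control and baseline.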
Structure (SMILES),AC50,outcome
CO/C=C(/C(=O)OC)c1ccccc1Oc1cc(Oc2ccccc2C#N)ncn1,2.23 µM (active),–
CCCCNC(=O)n1c(NC(=O)OC)nc2ccccc21,10.3 µM (active),–
CC(C)(C)c1ccc(CSc2cnn(C(C)(C)C)c(=O)c2Cl)cc1,0.00299 µM (active),–
CCCCOC(=O)c1ccccc1C(=O)OCCCC,–,inactive
C=CC1(C)OC(=O)N(c2cc(Cl)cc(Cl)c2)C1=O (centres undefined),–,inactive
C=CCC1=C(C)[C@@H](OC(=O)[C@@H]2[C@@H](C=C(C)C)C2(C)C)CC1=O,–,inactive
COC(=O)N(OC)c1ccccc1COc1ccn(-c2ccc(Cl)cc2)n1,0.116 µM (active),–
C=CCC1=C(C)C(OC(=O)C2C(C=C(C)C)C2(C)C)CC1=O (centres undefined),–,inactive
CNC(=O)ON=CC(C)(C)SC,–,inactive
COP(=S)(OC)Oc1nc(Cl)c(Cl)cc1Cl,24.1 µM (active),–
CN(C)C(=S)SSC(=S)N(C)C,0.055 µM (active),–
COP(N)(=O)SC (centres undefined),–,inactive
Cc1ccc(-c2c(Cl)nc(C#N)n2S(=O)(=O)N(C)C)cc1,78 µM (active),–
N#Cc1nn(-c2c(Cl)cc(C(F)(F)F)cc2Cl)c(N)c1S(=O)C(F)(F)F (centres undefined),–,inactive

# Assay: CCTE_Mundy_HCI_hNP1_CellTiter: CCTE's Cell Titer-Glo 2 Assay in human neuroprogenitor cells for Viability, Mundy Lab (AID 2284241);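 on AC50: a hit is a drop in ATP luminescence versus DMSO meaning reduced viability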
# Summary of the method: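 Viability read as luminescent ATP content (CellTiter-Glo, 30 min room temperature) twenty-four hours after dosing, relative to DMSO. Cells: WA09-derived hNP1 neuroprogenitors on poly-L-ornithine/laminin, plated 40 to 44 hours before chemical.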
Structure (SMILES),AC50,outcome
CCCCNC(=O)n1c(NC(=O)OC)nc2ccccc21,10 µM (active),–
CC(C)(C)c1ccc(CSc2cnn(C(C)(C)C)c(=O)c2Cl)cc1,11.5 µM (active),–
C=CC1(C)OC(=O)N(c2cc(Cl)cc(Cl)c2)C1=O (centres undefined),–,inactive
C=CCC1=C(C)[C@@H](OC(=O)[C@@H]2[C@@H](C=C(C)C)C2(C)C)CC1=O,7.56 µM (active),–
COC(=O)N(OC)c1ccccc1COc1ccn(-c2ccc(Cl)cc2)n1,50 µM (active),–
C=CCC1=C(C)C(OC(=O)C2C(C=C(C)C)C2(C)C)CC1=O (centres undefined),–,inactive
CNC(=O)ON=CC(C)(C)SC,–,inactive
COP(=S)(OC)Oc1nc(Cl)c(Cl)cc1Cl,–,inactive
CN(C)C(=S)SSC(=S)N(C)C,9.92 µM (active),–
CCOC(=O)CC(SP(=S)(OC)OC)C(=O)OCC (centres undefined),72.8 µM (active),inactive
CCOc1cc(Oc2ccc(C(F)(F)F)cc2Cl)ccc1[N+](=O)[O-],18.9 µM (active),–
CCCCC(CC)COC(=O)c1ccccc1C(=O)OCC(CC)CCCC (centres undefined),9.22 µM (active),–
COP(N)(=O)SC (centres undefined),–,inactive
Cc1ccc(-c2c(Cl)nc(C#N)n2S(=O)(=O)N(C)C)cc1,85.4 µM (active),–
N#Cc1nn(-c2c(Cl)cc(C(F)(F)F)cc2Cl)c(N)c1S(=O)C(F)(F)F (centres undefined),–,inactive

# Assay: CCTE_Mundy_HCI_Cortical_Synap_Neur_Matur_NeuronCount: CCTE's Synaptogenesis and Neurite Maturation Assay in rat cortical cells for Neuron Count, Mundy Lab (AID 2284242);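 on AC50: hits reduce neuron count versus DMSO baseline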
# Summary of the method: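 Rat primary cortical cells, AraC added at DIV 5, dosed with media change from DIV 7 to DIV 12. Fixed, Hoechst-stained and immunolabelled for MAP2 and synaptophysin; neuron number counted by high-content imaging, loss fitted versus DMSO.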
Structure (SMILES),AC50,outcome
CO/C=C(/C(=O)OC)c1ccccc1Oc1cc(Oc2ccccc2C#N)ncn1,3.73 µM (active),–
CC(C)(C)c1ccc(CSc2cnn(C(C)(C)C)c(=O)c2Cl)cc1,0.000347 µM (active),–
CCCCOC(=O)c1ccccc1C(=O)OCCCC,81.3 µM (active),–
C=CCC1=C(C)[C@@H](OC(=O)[C@@H]2[C@@H](C=C(C)C)C2(C)C)CC1=O,26.6 µM (active),–
COC(=O)N(OC)c1ccccc1COc1ccn(-c2ccc(Cl)cc2)n1,0.0487 µM (active),–
COP(=S)(OC)Oc1nc(Cl)c(Cl)cc1Cl,25.7 µM (active),–
CN(C)C(=S)SSC(=S)N(C)C,0.0653 µM (active),–
CCOC(=O)CC(SP(=S)(OC)OC)C(=O)OCC (centres undefined),50 µM (active),–
CCOc1cc(Oc2ccc(C(F)(F)F)cc2Cl)ccc1[N+](=O)[O-],15 µM (active),–
CCCCC(CC)COC(=O)c1ccccc1C(=O)OCC(CC)CCCC (centres undefined),7.31 µM (active) and 5.3 µM (active),–
COP(N)(=O)SC (centres undefined),–,inactive
Cc1ccc(-c2c(Cl)nc(C#N)n2S(=O)(=O)N(C)C)cc1,50 µM (active),–
N#Cc1nn(-c2c(Cl)cc(C(F)(F)F)cc2Cl)c(N)c1S(=O)C(F)(F)F (centres undefined),15 µM (active),–
